Experimental data taken from ChEMBL document CHEMBL3988442, “University of Dundee, Small-Polar-MMV Screening Library” (2021).
About 1,200 (3.2%) of roughly 38,000 compounds showed an effect of 50% or more. The median lay at about -58%. The full list was thinned out, with strong results kept by preference.

System: Plasmodium falciparum
Assay: Calibr Malaria Delayed Death Assay SOP
Format: functional, organism-based
Design: scale not given: in the data most compounds retested in dose-response had high values
Settings: concentration 4.99e-06 (unit not given; other assays of the set use mol/L)

SMILES	Percent Effect [%]
COc1ccc(C(C)NCc2c[nH]nc2C)cc1OC.Cl (configuration not stated)	-66.18
COCCN1CC[C@@H](O)[C@@H]1Cc1ccccc1.O=C(O)C(F)(F)F	-35.17
CCC(=O)NCC(=O)NCC(C)(C)c1cccc(Br)c1	86.82
CCCn1nc2c(cc1=O)CN(Cc1nc(-c3ccoc3)no1)CC2	-48.33
CC(C)(N)CNS(=O)(=O)Cc1cccc2cccnc12.Cl	-113.8
CCc1c(C)sc2ncnc(N3C[C@H](O)[C@@H](N4CCCC4)C3)c12	60.55
CNS(=O)(=O)c1cccc(CNC(=O)CCc2ccsc2)c1	-45.32
CO[C@H]1CCN(Cc2ccoc2)C[C@@H]1Cc1ccccc1.O=C(O)C(F)(F)F	66.03
CCN1CC(CN2CCOCC2)Oc2ncccc2C1=O (configuration not stated)	-121.7
COCCn1cnnc1CCNc1cc(C)nc2ccnn12	-117.5
Cc1cnc(C(=O)N2CC[C@@H]3CN(c4ncccn4)CCO[C@@H]3C2)cn1	-80.08
Cc1noc(C)c1CN1CCO[C@H]2CN(C3CCOCC3)C[C@H]21.O=C(O)C(F)(F)F	1.266
CCC(=O)N1CCC2(CC1)CC(CC(=O)NC1CC1)c1ccccc1O2 (configuration not stated)	-119.5
CC(Cn1cccn1)NCCCc1nc(-c2cccs2)no1 (configuration not stated)	66.81
CC(Cn1cccn1)NC(=O)N1CCN(Cc2ccco2)CC1 (configuration not stated)	-74.02
COc1ccc(C(C)NCc2c[nH]nc2C)cc1Br.Cl (configuration not stated)	17.2
COCCN1CC2(CCCN(c3ncc(Cl)cc3F)C2)CCC1=O (configuration not stated)	-14.43
Cc1nn(C)c(C)c1CN(C)C(C(=O)O)c1ccc(F)cc1F (configuration not stated)	-28.09
O=C(NCCn1cccn1)c1ccn(-c2cccc(F)c2)n1	-72.56
CCC(CNC1CCN(C(C)=O)CC1)Oc1ccccc1Cl (configuration not stated)	48.49
Cc1cccc(N2CCN(C(=O)C3CC4(CCNCC4)CN3)CC2)n1 (configuration not stated)	-69.89
Cc1nc(C2CCNCC2)cc(N(C)CCc2cn[nH]c2)n1	-114.3

SMILES	Percent Effect [%]
O=C(NCc1cccs1)[C@H]1CC[C@@H]2[C@@H](CCN2Cc2ccoc2)O1.O=C(O)C(F)(F)F	4.133
COc1ccc(S(=O)(=O)N2Cc3c(CN(C)C)nn(C)c3C2)cc1.O=C(O)C(F)(F)F	40.82
Cc1[nH]c(=O)[nH]c(=O)c1CN1CCCC(CCc2ccc(F)cc2F)C1 (configuration not stated)	49.97
C[C@@H]1CN(Cc2ccncc2)C[C@]1(C)O	-25.52
CCc1ncc2c(n1)CN(CC(=O)Nc1ccc(Cl)cn1)CC2	58.18
COc1ccc(C(N)=O)cc1NCc1nc(-c2cccs2)oc1C	-37.05
C[C@@H]1CN(C(=O)c2cccc(F)c2)C[C@]12CCN(c1ccsc1)C2=O	-98.41
Cc1csc(N2CCN(C(=O)CCn3cccn3)CC2)n1	-135.1
COc1ccc(CN2C[C@H]3CCC[C@@H](CN(C)C4CC4)[C@H]3C2)cn1.O=C(O)C(F)(F)F.O=C(O)C(F)(F)F	77
CCOC(C)C(=O)N1CCCN(Cc2csc(CC)n2)CC1 (configuration not stated)	-48.75
NC(=O)C1(c2cnccn2)CCCN1Cc1ccccn1 (configuration not stated)	-37.82
CNC(=O)CCN1CCCC1c1ccccc1Br (configuration not stated)	-26.77
O=C(O)C(F)(F)F.O=C([C@@H]1CCO[C@@H]2CCN(Cc3cccs3)C[C@H]21)N1CCCCO1	-36.32
CC(Nc1ccc(F)cc1)c1nnnn1-c1ccccc1 (configuration not stated)	-147.9
Cc1c(C)n(CC(O)CN2CCOCC2)c2c(Cl)cccc12.Cl (configuration not stated)	-18.53
OC(CNC1CCOCC1)c1cccc(OCc2ccccc2)c1 (configuration not stated)	51.28
COCC(=O)N1CCC2(COCc3c(C)nc(N(C)C)nc32)C1 (configuration not stated)	-113.3
Cc1ccc(CN2CCN(c3nc4c(s3)c(C)nn4C)C(C)C2=O)cc1 (configuration not stated)	68.91
c1csc(COC[C@H]2CCC[C@]23CN(Cc2ccoc2)CCO3)n1	34.38
CCc1cc2c(N3CCCC(c4ccn[nH]4)C3)ncnc2s1 (configuration not stated)	10.63
CC(C)(C)OC(=O)N1CCN(S(C)(=O)=O)C2(CCCCC2)C1	-78.85
O=C(CCc1ccco1)N1CCC(Oc2ccccc2)(C(=O)O)CC1	-48.84

SMILES	Percent Effect [%]
Clc1ccc(C2(NCc3noc(C4CC4)n3)CCC2)cc1	11.94
CCS(=O)(=O)N1CCCn2nnc(CNC(C)=O)c2C1	-63.27
Cc1cc(N(Cc2cccnc2)C2CC2)n2nc(C(F)(F)F)nc2n1	22.81
O=C(CCCNCc1ccc(Cl)c2cccnc12)NC1CC1	8.752
CC(C)OCCN1CCN(c2ccc(Cl)cn2)CC1	-78.08
Cc1cncc(C2CCCN(C(=O)c3cn(C)nc3C)C2)n1 (configuration not stated)	-35.12
O=C(Nc1nnc[nH]1)C(c1cccc(F)c1)N1CCOCC1 (configuration not stated)	-17.23
O=c1c2ccc(Cl)cc2ncn1CCCN1CCCCC1CO (configuration not stated)	-12.14
CC(OCC1CC1)C(=O)NCCC(=O)Nc1ccccn1 (configuration not stated)	-13.51
CC(C)NC(=O)C1CN(C(=O)CCc2ccccc2)CC12CCOCC2 (configuration not stated)	-79.45
Cc1ncc(CN(C)CCO)c2cc(C(=O)c3ccc(Br)cc3)oc12.Cl	47.82
Cc1cc(NC(=O)N2CCCC2C(=O)NC2CC2)c2ncccc2c1 (configuration not stated)	-118
CNC(=O)c1cn(C)c(-c2nc3cc(NC(C)=O)ccc3n2C)c1OC	-25.75
Fc1cccc(N2CCCC3(CN(Cc4ccco4)CCO3)C2)c1.O=C(O)C(F)(F)F.O=C(O)C(F)(F)F (configuration not stated)	40.81
Cc1nc(CN2CCCC(NCc3nc4ccccc4s3)C2)no1 (configuration not stated)	-31.98
Fc1ccc(OCCCNC2=NCCN2)cc1.I	3.475
CCC(O)CN1CCN(C(=O)c2cccc3c2OCC(=O)N3)CC1 (configuration not stated)	-136.7
CNc1cc(C)nc(NCc2cc(C)cc3c(C)c(C)[nH]c23)n1	91.83
CC(C)C(=O)Nc1ccc2c(c1)ncn2CC(=O)NCCN(C)C	-104.6
CC(C)=CCN1CCN(Cc2cccc(C)n2)CC1CCO (configuration not stated)	-53.69
O=C(O)C(F)(F)F.O=C(O)C(F)(F)F.O=C(O)C(F)(F)F.O=C(O)C(F)(F)F.c1cc(CN2C[C@@H]3OCCN(CCN4CCCC4)[C@@H]3C2)ccn1	-114.9
CC(=O)N(Cc1noc(C2CC2)n1)C1CCN(Cc2ccccn2)C1 (configuration not stated)	-1.635

SMILES	Percent Effect [%]
CNCC[C@H]1CC(C)(C)Oc2ccc(OCC3CC3)cc21	74.97
Cl.Clc1cccnc1OC1CCNCC1	7.245
Cc1cnn(CCCNCc2csc(COc3ccccc3)n2)c1	70.2
CN(Cc1cc(Br)cn1C)C(=O)c1cccnc1	-12.65
CCn1c(C)cc(C(=O)Nc2ccccc2CN(C)C(C)=O)c1C	-65.04
O=C(C1=CCCC1)N1C[C@@H]2COC[C@]2(COCC2CC2)C1	-77.68
Cc1ccc(S(=O)(=O)N2CCN(Cc3ccncc3)CC2)c(Cl)c1	0.628
O=C(C1CC(=O)N(c2n[nH]c3cc(Br)ccc23)C1)N1CCOCC1 (configuration not stated)	-162.5
Cn1cc(CN2CCC3(CCN(c4cnn(C)c4)C3=O)C2)cn1.O=C(O)C(F)(F)F (configuration not stated)	-38.46
Cc1ccc2cccc(S(=O)(=O)N(C)CC3CCN(C)CC3)c2n1	56.89
Cn1c(CN2CCOCC2)cc(=O)c(O)c1CN1CCOCC1	-232.2
CN(C)CCOCc1cncc2c1CCN(C(=O)C1CCOCC1)C2.O=C(O)C(F)(F)F.O=C(O)C(F)(F)F	-70.85
OC(COc1ccccc1)CN1CCN(c2nccs2)CC1 (configuration not stated)	-10.76
CCCN(CCC)c1ncc(S(=O)(=O)c2ccccc2)c(N)n1	-11.95
CN(Cc1ccco1)[C@@H]1CN(CC2CCOCC2)C[C@@H]2CCCO[C@@H]21.O=C(O)C(F)(F)F.O=C(O)C(F)(F)F	11.5
CC(C)CC(NC(=O)c1ccco1)c1nnc2ccccn12 (configuration not stated)	-178.4
CO[C@H]1CCN(Cc2c(C)noc2C)[C@@H]2CN(Cc3cccnc3)C[C@H]12.O=C(O)C(F)(F)F.O=C(O)C(F)(F)F.O=C(O)C(F)(F)F	-19.09
CC(C)N1CCC2(CC1)CC(NS(C)(=O)=O)c1ccccc1O2.O=C(O)C(F)(F)F (configuration not stated)	-16.02
CO[C@@H]1CCN(Cc2nccs2)C[C@@H]1Cc1cccc(C)c1.O=C(O)C(F)(F)F	-13.39
Cc1cccc(C2(C(=O)NCC3CN(C)CCO3)CC2)c1 (configuration not stated)	-0.8202
Cc1cc(C)c2nc(CN3CC[C@@H](O)C3)cc(O)c2c1	-11.32
O=C(c1ccc(F)c(F)c1)N1CCCC1CN1CCCC1 (configuration not stated)	-45.59

SMILES	Percent Effect [%]
c1coc(CN2CCn3c(nc4ccccc43)C2)c1	-138.4
CC(C)N1CCCC2(CCN(c3nccc(C(F)(F)F)n3)C2)C1=O (configuration not stated)	-74.1
Cc1noc([C@@H]2CCO[C@@H]3CCN(Cc4nccs4)C[C@@H]32)n1	-49.2
Cc1nc[nH]c1CN(C)CC1CCCN(CCc2ccc(Cl)cc2)C1 (configuration not stated)	82.22
Cc1cnn(C2CN(CCOc3ccccc3C#N)C2)c1	-94.34
CCc1ccccc1CN1CCN(Cc2ncc[nH]2)[C@H]2CS(=O)(=O)C[C@H]21	-62.66
Cc1cnc(C(=O)NCC(c2ccc(C)o2)N2CCOCC2)cn1 (configuration not stated)	-124.5
COc1cccc(CN2CC(O)CN(C(=O)C(C)(C)C)CC2=O)c1OC (configuration not stated)	-124
c1ccc2sc(N3CCC4(CCCN4Cc4ncc[nH]4)CC3)nc2c1	19.28
N#CCCN(CCN1CCOCC1)Cc1ccc(F)c(Br)c1	50.69
O=C(NCCc1csc(-c2ncccn2)n1)c1cnn2c1CCCC2	-31.93
CO[C@@H]1CN(c2ccccc2)S(=O)(=O)[C@@]12CCNC2	-24.96
CC(CC(=O)N1CCCN(Cc2cscn2)CC1)n1cccc1 (configuration not stated)	4.954
Cc1cnccc1N1CCN(C[C@]2(O)CCCN3CCCC[C@@H]32)CC1	73.88
Cc1cnc2c(c1NCc1cccs1)c(=O)n(C)c(=O)n2C	3.342
CNS(=O)(=O)c1cccc(C(C)NCc2ccc(F)c(F)c2)c1 (configuration not stated)	8.659
CC(C)CC(NCc1ccsc1)c1ccccn1 (configuration not stated)	58.77
CC(C)[C@@H]1CN(C2CCN(Cc3ccccc3)CC2)C[C@H]1NS(C)(=O)=O	2.556
CCC(c1ccncc1)N(C)S(C)(=O)=O (configuration not stated)	-63.43
